Several values for one entry are separate records, joined by “and”; a condition that tells them apart may be missing. Equal values may be shown once. Inconclusive results are not listed. Activity calls are given as the source filed them. Calls come from the whole dose curve; as a rule, active = well fitted curve in the direction sought with a large enough effect; inconclusive = small, poorly fitted or top-dose-only effect, or another doubt; inactive = no such curve, though single readings can be large; an effect the other way counts as inactive or inconclusive.
Key:
[1] = biological target: Cellular tumor antigen p53 (Homo sapiens) (UniProt P04637); test: Primary qHTS for small molecule compounds that upregulate eGFP-tagged delta133p53alpha (in N-terminal) cells. (AID 2060322); conditions: NCI-H358 eGFP-delta133p53alpha fluorescence, 24 h; activation: active compounds read high; note: nearly all actives have a fitted effect of over 75% in size; note: potency is the fitted concentration of half-maximal effect;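 for activation: cells pre-induced with doxycycline then dosed without doxycycline; series mostly up to about 56 µM; 0% = DMSO vehicle and 100% = reference activator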
Cellular tumor antigen p53 (Homo sapiens), sequence (P04637 whole entry, looked up): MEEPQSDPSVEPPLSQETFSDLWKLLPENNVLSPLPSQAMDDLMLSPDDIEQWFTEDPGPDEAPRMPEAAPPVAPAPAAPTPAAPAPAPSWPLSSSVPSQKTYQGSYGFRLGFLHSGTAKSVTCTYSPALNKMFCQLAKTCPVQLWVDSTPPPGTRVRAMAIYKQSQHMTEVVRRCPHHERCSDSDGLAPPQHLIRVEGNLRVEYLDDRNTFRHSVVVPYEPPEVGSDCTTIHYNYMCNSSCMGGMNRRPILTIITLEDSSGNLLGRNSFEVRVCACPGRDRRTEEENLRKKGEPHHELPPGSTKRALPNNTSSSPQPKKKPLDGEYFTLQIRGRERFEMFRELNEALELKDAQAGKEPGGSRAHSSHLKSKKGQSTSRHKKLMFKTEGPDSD
In short: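 NCI-H358 cells pre-induced 24 h with 10 ng/ml doxycycline for eGFP-delta133p53alpha, plated dox-free and exposed 24 h at 37C to titrated compounds. Fixed, Hoechst-stained; gated GFP peak intensity by laser scanning cytometry, normalized to DMSO (0%) and 57.5 uM 5-azacytidine (100%).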

[2] = biological target: Aldehyde dehydrogenase, mitochondrial (Homo sapiens) (UniProt P05091); test: qHTS for Inhibitors of the Aldehyde Dehydrogenase Family (ALDH2) Primary screen (AID 2061308);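 note: plate controls were vehicle for no effect and reference inhibitor for full effect; nearly all actives have a fitted effect of over 55% in size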
[3] = biological target: Retinaldehyde dehydrogenase 3 (Homo sapiens) (UniProt P47895); test: qHTS for Inhibitors of the Aldehyde Dehydrogenase Family (ALDH1A3) Validation screen (AID 2061312); note: nearly all actives have a fitted effect of over 45% in size; note: potency is the fitted concentration of half-maximal effect
[4] = biological target: Retinaldehyde dehydrogenase 3 (Homo sapiens) (UniProt P47895); test: qHTS for Inhibitors of the Aldehyde Dehydrogenase Family (ALDH1A3) Primary screen (AID 2061315);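 note: plate controls were DMSO vehicle for no effect and reference inhibitor for full effect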
[5] = BET inhibitor-based combinations targeting novel dependencies in MECOM-rearranged (r) AML: SET-2 cell line (AID 2202231); conditions: SET-2 AML cells viability, CellTiter-Glo luminescence, 48 h; viability: active compounds read low, concentration not given here; note: nearly all actives have a fitted effect of over 35% in size; note: potency is the fitted concentration of half-maximal effect;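 for viability: plate controls were DMSO treated cells for no effect and wells without cells for full effect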
In short: (§1)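 Each compound was tested at eleven concentrations on cells seeded at 500/well. After two days' incubation, ATP-based luminescence reported viability; responses relative to DMSO and blank wells yielded AUC and cell-line-centred Z-AUC.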

[6] = BET inhibitor-based combinations targeting novel dependencies in MECOM-rearranged (r) AML: HNT-34 cell line (AID 2202234); note: nearly all actives have a fitted effect of over 35% in size; note: potency is the fitted concentration of half-maximal effect
In short: (§2)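 First, 500 cells per well were seeded; next, drugs were pinned as 11-point doses; then plates sat 48 hr in the incubator; finally CellTiter-Glo was added and luminescence read, with AUC and Z-AUC computed.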

[7] = BET inhibitor-based combinations targeting novel dependencies in MECOM-rearranged (r) AML: UCSD-AML1 cell line (AID 2202235); note: nearly all actives have a fitted effect of over 40% in size; note: potency is the fitted concentration of half-maximal effect
In short: as §2

[8] = BET inhibitor-based combinations targeting novel dependencies in MECOM-rearranged (r) AML: AML-191 cell line (AID 2202236; note: nearly all actives have a fitted effect of over 35% in size; note: potency is the fitted concentration of half-maximal effect)
In short: as §1

[9] = BET inhibitor-based combinations targeting novel dependencies in MECOM-rearranged (r) AML: AML-194 cell line (AID 2202237; note: nearly all actives have a fitted effect of over 40% in size; note: potency is the fitted concentration of half-maximal effect)
In short: as §1

[10] = BET inhibitor-based combinations targeting novel dependencies in MECOM-rearranged (r) AML: OCI-AML3 cell line (AID 2202232); conditions: Potency: OCI-AML3 viability; note: nearly all actives have a fitted effect of over 35% in size; note: potency is the fitted concentration of half-maximal effect
In short: as §1

[11] = BET inhibitor-based combinations targeting novel dependencies in MECOM-rearranged (r) AML: MV-4-11 cell line (AID 2202233); note: nearly all actives have a fitted effect of over 45% in size; note: potency is the fitted concentration of half-maximal effect
In short: as §2

CCN(c1cc(-c2ccc(CN3CCOCC3)cc2)cc(C(=O)NCc2c(C)cc(C)[nH]c2=O)c1C)C1CCOCC1
inactive: activation [1] -17.7% | Potency [2] | Potency [3] | Potency [4] | viability [5] 94.8% | Potency [6] | Potency [7] | Potency [8] | Potency [9]

COc1cc(C)c(Sc2cnc(NC(=O)c3ccc(CNC(C)C(C)C)cc3)s2)cc1C(=O)N1CCN(C(C)=O)CC1 (centres undefined)
inactive: activation [1] -11.2% and 19.6% | Potency [2] | Potency [3] | Potency [4]
active: Potency [10] 20.9 µM | Potency [11] 7.42 µM | Potency [6] 16.6 µM | Potency [7] 16.6 µM | Potency [8] 16.6 µM | Potency [9] 14.8 µM

O=C1[C@H](CC[C@H](O)c2ccc(F)cc2)[C@@H](c2ccc(O)cc2)N1c1ccc(F)cc1
active: Potency [10] 20.9 µM | Potency [11] 16.6 µM
inactive: activation [1] -8.47% and 7.16% | Potency [2] | Potency [3] | Potency [4]

CCc1nc(-c2cccc(C)c2)c(-c2ccnc(NC(=O)c3ccccc3)c2)s1
active: Potency [10] 0.0093 µM | Potency [11] 10.5 µM
inactive: activation [1] 17.2% | Potency [2] | Potency [3] | Potency [4]

Fc1ccc2[nH]ccc2c1-c1nc(N2CCOCC2)c2sc(CN3CCN(CC4CC4)CC3)cc2n1
active: Potency [5] 23.5 µM | Potency [11] 14.8 µM | Potency [6] 18.6 µM | Potency [7] 16.6 µM | Potency [8] 10.5 µM | Potency [9] 8.33 µM
inactive: activation [1] 22% | Potency [2] | Potency [3] | Potency [4]

Cc1cc(C)cc(NC(=O)Cc2ccc(OC(C)(C)C(=O)O)cc2)c1
inactive: activation [1] -4.3% | Potency [2] | Potency [3] | Potency [4] | Potency [10] | Potency [11] | Potency [6] | Potency [7] | Potency [8] | Potency [9]

CNC(=O)c1cccc(-c2ccc3c(N4CCOC[C@@H]4C)nc(N4CCOC[C@@H]4C)nc3n2)c1
active: Potency [10] 0.263 µM | Potency [11] 0.372 µM | Potency [7] 0.0661 µM
inactive: activation [1] 20% | Potency [2] | Potency [3] | Potency [4]

OCCn1cc(-c2cnc3nnn(Cc4ccc5ncccc5c4)c3n2)cn1
inactive: activation [1] -13.3% and 3.34% | Potency [2] | Potency [3] | Potency [4] | viability [5] 101% | Potency [7] | Potency [9]

C=Cc1cc(O)cc2nc(-c3ccc(O)c(F)c3)oc12
inactive: activation [1] -0.955% | Potency [2] | Potency [3] | Potency [4] | viability [5] 113% | Potency [6] | Potency [7] | Potency [9]

Cc1nc(C(=O)NCC(=O)O)c(O)c2ccc(Oc3ccccc3)cc12
inactive: activation [1] 24.6% and -12.3% | Potency [2] | Potency [3] | Potency [4] | viability [5] 96.3% | Potency [7]

Cn1cc(-c2cnn3c(N)c(Br)c([C@@H]4CCCNC4)nc23)cn1
active: Potency [10] 13.2 µM | Potency [11] 0.468 µM
inactive: activation [1] 3.82% | Potency [2] | Potency [3] | Potency [4]

CCNCc1nc2c(N)nc3ccccc3c2n1CC(C)(C)O
active: Potency [11] 20.9 µM
inactive: activation [1] -0.477% | Potency [2] | Potency [3] | Potency [4] | viability [5] 94.4% | Potency [7] | Potency [9]

CC(C)N(CCCNC(=O)Nc1ccc(C(C)(C)C)cc1)C[C@H]1O[C@@H](n2cc(Br)c3c(N)ncnc32)[C@H](O)[C@@H]1O
inactive: activation [1] -6.7% | Potency [2] | Potency [3] | Potency [4] | Potency [7]
active: Potency [10] 23.5 µM | Potency [11] 20.9 µM | Potency [6] 26.3 µM

CN(C)C1CCN(C(=O)c2ccc(NC(=O)Nc3ccc(-c4nc(N5CCOCC5)nc(N5CCOCC5)n4)cc3)cc2)CC1
active: Potency [10] 0.166 µM | Potency [11] 0.118 µM | Potency [6] 0.118 µM | Potency [7] 0.263 µM
inactive: activation [1] -0.955% | Potency [2] | Potency [3] | Potency [4]

c1cc(OCCN2CCCCC2)cc(-c2n[nH]c3ccc(-c4ncn[nH]4)cc23)c1
inactive: activation [1] 5.89% and 12.9% | Potency [2] | Potency [3] | Potency [4]
active: Potency [11] 1.86 µM | Potency [6] 14.8 µM | Potency [7] 13.2 µM

COc1ccc2c(Oc3ccc(NC(=O)c4c(C)n(CC(C)(C)O)n(-c5ccccc5)c4=O)nc3)ccnc2c1
active: Potency [11] 0.372 µM | Potency [6] 3.32 µM
inactive: activation [1] 16.6% and 11.9% | Potency [2] | Potency [3] | Potency [4]

CC(C)c1cc(-c2n[nH]c(=O)n2-c2ccc3c(ccn3C)c2)c(O)cc1O
active: Potency [11] 0.0235 µM | Potency [7] 0.0468 µM
inactive: activation [1] -0.957% and -3.82% | Potency [2] | Potency [3] | Potency [4]

CNCc1ccc(-c2[nH]c3cc(F)cc4c3c2CCNC4=O)cc1
active: Potency [11] 11.8 µM
inactive: activation [1] 35.7% | Potency [2] | Potency [3]

CC#C[C@@H](CC(=O)O)c1ccc(OCc2cccc(-c3ccc(C(F)(F)F)cc3)c2)cc1
active: Potency [8] 20.9 µM
inactive: activation [1] -17.2% | Potency [2] | Potency [3] | Potency [4] | Potency [6]

CCN(CC)Cc1ccc2cc(COC(=O)Nc3ccc(C(=O)NO)cc3)ccc2c1
active: Potency [1] 30.1 µM and 27.3 µM | Potency [5] 0.662 µM | Potency [10] 0.662 µM | Potency [11] 0.372 µM | Potency [6] 0.934 µM | Potency [7] 0.525 µM | Potency [8] 0.742 µM | Potency [9] 0.934 µM
inactive: Potency [2] | Potency [3]

COc1ccc2c(Oc3ccc(NC(=O)c4c(C)n(CC(C)(C)O)n(-c5ccccc5)c4=O)cc3F)ccnc2c1
inactive: activation [1] -9.3% and -1.91% | Potency [2] | Potency [3] | Potency [4] | Potency [7]
active: Potency [11] 0.209 µM | Potency [6] 4.68 µM | Potency [8] 20.9 µM

COc1ccc(-n2nc(C(N)=O)c3c2C(=O)N(c2ccc(N4CCCCC4=O)cc2)CC3)cc1
inactive: activation [1] 22.9% and -7.16% | Potency [2] | Potency [3] | Potency [4] | Potency [10] | Potency [11] | Potency [8] | Potency [9]

c1ccc(CNc2nc(N3CCOc4ccccc43)nc3c2CCCC3)cc1
inactive: activation [1] -5.48% and -6.21% | Potency [2] | Potency [3] | Potency [4] | Potency [10] | Potency [7] | Potency [9]

CNC(=O)c1ccc2c(C(=Nc3cccc(CN(C)C)c3)c3ccccc3)c(O)[nH]c2c1
inactive: activation [1] -0.477% | Potency [2] | Potency [3] | Potency [7]
active: Potency [11] 1.66 µM | Potency [6] 20.9 µM

CN(C(=O)c1ccc(F)cc1C(F)(F)F)C1CCN(c2nnc(-c3ccnn3C)c3ccccc23)CC1
active: Potency [11] 16.6 µM
inactive: activation [1] 36.5% and 1.43% | Potency [2] | Potency [3] | Potency [4] | Potency [7] | Potency [9]

CC(C)C(=O)Nc1ncc(-c2cc(C(F)F)nn2-c2c(Cl)cccc2Cl)s1
active: Potency [10] 23.5 µM | Potency [6] 16.6 µM | Potency [8] 20.9 µM
inactive: activation [1] 35.2% and 29.6% | Potency [2] | Potency [3] | Potency [4] | Potency [7]

CCCCn1c(=O)n(Cc2ccccc2F)c(=O)c2[nH]c(Cc3ccc(NC(C)=O)cc3)nc21
inactive: activation [1] 0.477% | Potency [2] | Potency [3] | Potency [4] | Potency [10] | Potency [11] | Potency [7] | Potency [8] | Potency [9]

CCCN1CCN(c2ccc(C(=O)NC3(C(=O)NCC#N)CCCCC3)cc2)CC1
inactive: activation [1] -6.68% | Potency [2] | Potency [3] | Potency [4] | Potency [11] | Potency [6] | Potency [7] | Potency [8] | Potency [9]

O=C1Nc2ccc(Cl)cc2[C@@](C#CC2CC2)(C(F)(F)F)O1
active: Potency [11] 23.5 µM and 20.9 µM
inactive: activation [1] 17.5% and 0% | Potency [2] | Potency [3] | Potency [4] | Potency [7]

O=C(c1cc(Cc2n[nH]c(=O)c3ccccc23)ccc1F)N1CCN(C(=O)C2CC2)CC1
inactive: activation [1] 8.16% and -16.2% | Potency [2] | Potency [3] | Potency [4]
active: Potency [11] 8.33 µM

COCCCOc1ccnc(CS(=O)c2nc3ccccc3[nH]2)c1C (centres undefined)
inactive: activation [1] -8.47% and 40% and -11.5% | Potency [2] | Potency [3] | Potency [4] | Potency [10] | Potency [6] | Potency [7] | Potency [8] | Potency [9]

Cc1nc(Nc2ncc(C(=O)Nc3c(C)cccc3Cl)s2)cc(N2CCN(CCO)CC2)n1
active: Potency [1] 9.53 µM | Potency [10] 13.2 µM | Potency [11] 13.2 µM | Potency [7] 7.42 µM | Potency [8] 14.8 µM | Potency [9] 11.8 µM
inactive: Potency [2] | Potency [3] | Potency [4]

Cc1ccc(Nc2cc(-c3cccc(N4C(=O)c5ccccc5C4=O)c3)ncn2)cc1NS(C)(=O)=O
active: Potency [11] 10.5 µM
inactive: activation [1] 19.8% and 20% | Potency [2] | Potency [3] | Potency [4]

CCNC1(C(N)=O)CCN(c2ncnc3c2nc(-c2ccccc2Cl)n3-c2ccc(Cl)cc2)CC1
inactive: activation [1] 0.477% | Potency [2] | Potency [3] | Potency [4] | Potency [10] | Potency [7]
active: Potency [6] 26.3 µM

C[C@@]1(C(=O)Nc2ccc(F)nc2)CCCN1c1nc(Nc2cc(C3CC3)[nH]n2)c2cccn2n1
active: Potency [10] 0.0742 µM | Potency [11] 2.95 µM | Potency [9] 1.48 µM
inactive: activation [1] 19.3% | Potency [2] | Potency [3] | Potency [4]

N#Cc1ccc(Oc2ccc3c(c2)COB3O)cc1
inactive: activation [1] 19.4% and -4.77% | Potency [2] | viability [5] 109% | Potency [6]
active: Potency [3] 2.82 µM | Potency [8] 13.2 µM

CCCc1cc(C)[nH]c(=O)c1CNC(=O)c1cc(-c2ccnc(N3CCN(C)CC3)c2)cc2c1cnn2C(C)C
inactive: activation [1] -12.3% | Potency [2] | Potency [3] | Potency [4]
active: Potency [11] 23.5 µM

Source: PubChem BioAssay (NCATS)
